Test results reported in PubChem BioAssay AID651598 (Sanford-Burnham Center for Chemical Genomics, 2012).
Several values for one entry are separate records, joined by “and”; a condition that tells them apart may be missing. Equal entries are not always repeated.

target: C-X-C chemokine receptor type 6 (Homo sapiens) (UniProt O00574); test: APJ beta-arrestin recruitment blockade alongside CXCR6 – cell-based, DiscoveRx, panel, CHO-K1, counter-screen for CXCR6 antagonist project, SAR follow-up (AID 651598); conditions: CHO-K1 PathHunter beta-arrestin luminescence, antagonist mode; run 5, at 80 µM (top of the series)
Sequence (O00574 whole entry, looked up): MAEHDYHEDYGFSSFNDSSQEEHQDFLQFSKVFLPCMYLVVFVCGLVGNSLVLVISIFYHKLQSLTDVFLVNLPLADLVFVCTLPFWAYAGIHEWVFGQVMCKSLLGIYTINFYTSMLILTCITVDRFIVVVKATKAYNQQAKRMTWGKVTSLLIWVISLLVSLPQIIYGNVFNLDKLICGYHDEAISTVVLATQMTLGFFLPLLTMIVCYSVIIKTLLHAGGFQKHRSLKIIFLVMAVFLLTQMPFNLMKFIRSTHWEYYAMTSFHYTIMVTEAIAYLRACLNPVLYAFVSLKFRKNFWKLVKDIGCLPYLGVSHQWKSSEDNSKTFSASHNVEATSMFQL

Row | Compound | inhibition
1 | COc1cc(C(=O)NC2CC3CCC(C2)N3CC(=O)Nc2ccccc2)cc(OC)c1OC (stereo not drawn) | 45.3% and 9.45%
2 | COc1cc(C(=O)NC2CCN(CC(=O)Nc3ccccc3)CC2)cc(OC)c1OC | 12%
3 | COc1cc(C(=O)NC2CC3CCCC(C2)N3CC(=O)Nc2ccccc2)cc(OC)c1OC (stereo not drawn) | 85.4% and 45.2% and 22.2%
